# Measured values published in PubChem BioAssay (Tox21).
# “And” between values parts separate entries of the source, which are not always exact repeats. Equal entries are not always repeated. Results filed as inconclusive are left out. Where a call stands in place of a potency, no number is given. The source holds several records for some structures; these can differ, active in one and inactive in another. The source made the active and inactive calls. Unless noted, calls follow the shape of the dose curve; as a rule, active = well fitted curve in the direction sought with a large enough effect in the repeat runs; inconclusive = weak or mixed curves; inactive = no such curve, though single readings can be large; an effect the other way counts as inactive or inconclusive.
# Tests used:
# [1] = qHTS assay to identify small molecule antagonists of the glucocorticoid receptor (GR) signaling pathway - cell viability counter screen (AID 720693); also: nearly all actives have a fitted effect of over 55% in size; also: potency is read from the fitted curve at half-maximal effect
# [2] = qHTS assay for identifying genotoxic compounds that show differential cytotoxicity against isogenic chicken DT40 cell lines with known DNA damage response pathways - Rev3 mutant cell line (AID 743014); also: nearly all actives have a fitted effect of over 55% in size; also: potency is read from the fitted curve at half-maximal effect
# [3] = qHTS assay for identifying genotoxic compounds that show differential cytotoxicity against isogenic chicken DT40 cell lines with known DNA damage response pathways - Rad54/Ku70 mutant cell line (AID 743015); also: nearly all actives have a fitted effect of over 60% in size; also: potency is read from the fitted curve at half-maximal effect
# [4] = qHTS assay to identify small molecule antagonists of the androgen receptor (AR) signaling pathway - cell viability counter screen (AID 743033; also: nearly all actives have a fitted effect of over 45% in size; also: potency is read from the fitted curve at half-maximal effect)
# [5] = qHTS assay to identify small molecule antagonists of the androgen receptor (AR) signaling pathway using the MDA cell line - cell viability counter screen (AID 743041; also: nearly all actives have a fitted effect of over 45% in size; also: potency is read from the fitted curve at half-maximal effect)
# Procedure, shortened: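 qHTS viability read-out; MDA-kb2 AR-luc; R1881-stimulated; 16 h exposure at 37C, 0% CO2; CellTiter-Fluor, 30 min; fluorescence intensity.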
# [6] = target: Androgen receptor (Homo sapiens) (UniProt P10275); test: qHTS assay to identify small molecule antagonists of the androgen receptor (AR) signaling pathway (AID 743035; active = well fitted inhibition curve with a large enough effect in the signal ratio in the repeat runs, not every such curve was filed as active; the % refers to the signal ratio; also: potency is read from the fitted curve at half-maximal effect)
# Procedure, shortened: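 AR-bla HEK293 reporter cells; 4 h settle at 37C/5% CO2; compound + R1881 agonist, 16 h at 37C; LiveBLAzer B/G FRET substrate 2 h RT; fluorescence intensity read. qHTS format.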
# [7] = target: Androgen receptor (Homo sapiens) (UniProt P10275); test: qHTS assay to identify small molecule agonists of the androgen receptor (AR) signaling pathway (AID 743036; active = well fitted activation curve with a large enough effect in the signal ratio in the repeat runs, with a control signal flat, not every such curve was filed as active; the % refers to the signal ratio)
# Procedure, shortened: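 Fluorescence from a beta-lactamase FRET substrate served as read-out in AR-UAS-bla GripTite HEK293 cells. Cells were treated with DMSO-dissolved compounds for 16 h at 37C, then with LiveBLAzer B/G substrate for 2 h at room temperature.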
# [8] = target: Androgen receptor (Homo sapiens) (UniProt P10275); test: qHTS assay to identify small molecule agonists of the androgen receptor (AR) signaling pathway using the MDA cell line (AID 743040; also: nearly all actives have a fitted effect of over 20% in size)
# Procedure, shortened: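 Agonist activity is measured as luciferase luminescence in human MDA-kb2 cells whose MMTV reporter responds to both AR and GR. Compounds in DMSO incubate 16 h at 37C, 0% CO2, and ONE-Glo is read after 30 min.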
# [9] = qHTS assay for identifying genotoxic compounds that show differential cytotoxicity against isogenic chicken DT40 cell lines with known DNA damage response pathways - wild type cell line (AID 743012); also: nearly all actives have a fitted effect of over 60% in size; also: potency is read from the fitted curve at half-maximal effect
# Procedure, shortened: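 CellTiter-Glo luminescence readout of viability in wild type DT40 cells after 40 h compound exposure at 37 C/5% CO2; 300 cells/well; reagent incubated 30 min at room temperature before reading.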
# [10] = target: Androgen receptor (Homo sapiens) (UniProt P10275); test: qHTS assay to identify small molecule antagonists of the androgen receptor (AR) signaling pathway using the MDA cell line (AID 743042; also: nearly all actives have a fitted effect of over 55% in size; also: potency is read from the fitted curve at half-maximal effect)
# Procedure, shortened: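 MDA-kb2 cells (human breast carcinoma, stably carrying an MMTV-luciferase reporter responsive to AR and GR) were plated at 3,000 cells/well and preincubated 5 hr at 37C, then given compound plus R1881 agonist for 16 h. ONE-Glo luminescence was read.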
# Androgen receptor (Homo sapiens), sequence (P10275 whole entry, looked up): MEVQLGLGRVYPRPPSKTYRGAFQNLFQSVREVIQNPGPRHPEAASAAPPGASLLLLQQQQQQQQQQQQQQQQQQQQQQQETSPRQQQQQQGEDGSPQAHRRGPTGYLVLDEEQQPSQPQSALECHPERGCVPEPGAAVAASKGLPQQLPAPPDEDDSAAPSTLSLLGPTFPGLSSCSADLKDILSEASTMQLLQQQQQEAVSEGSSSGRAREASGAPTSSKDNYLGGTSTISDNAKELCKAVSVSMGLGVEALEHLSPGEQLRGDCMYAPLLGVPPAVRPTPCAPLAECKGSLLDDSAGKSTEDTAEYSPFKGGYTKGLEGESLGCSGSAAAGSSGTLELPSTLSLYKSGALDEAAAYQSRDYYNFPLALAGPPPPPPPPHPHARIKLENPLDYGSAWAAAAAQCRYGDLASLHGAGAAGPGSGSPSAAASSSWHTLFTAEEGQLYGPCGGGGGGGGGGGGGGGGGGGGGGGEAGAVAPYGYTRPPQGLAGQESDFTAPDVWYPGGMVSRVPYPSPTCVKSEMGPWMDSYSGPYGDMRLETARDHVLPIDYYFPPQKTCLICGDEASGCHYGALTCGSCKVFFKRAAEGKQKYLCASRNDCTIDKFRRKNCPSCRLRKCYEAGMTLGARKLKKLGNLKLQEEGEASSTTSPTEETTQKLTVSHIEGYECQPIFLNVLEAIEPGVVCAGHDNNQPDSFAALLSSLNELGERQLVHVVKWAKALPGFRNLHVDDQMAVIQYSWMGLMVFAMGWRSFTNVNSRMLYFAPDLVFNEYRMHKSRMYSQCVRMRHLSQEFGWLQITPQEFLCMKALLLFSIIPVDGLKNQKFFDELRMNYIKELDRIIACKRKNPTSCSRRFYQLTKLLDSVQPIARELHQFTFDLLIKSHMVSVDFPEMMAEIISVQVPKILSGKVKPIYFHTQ
compound,measurement,setting,value
CCN(CC)CCN1C(=O)CN=C(c2ccccc2F)c2cc(Cl)ccc21,Potency,[1],inactive
same,Potency,[2],13.3 µM (active)
same,Potency,[3],26.6 µM (active)
same,Potency,[4],inactive
same,Potency,[5],inactive
CC(C)[C@@H](Nc1ccc(C(F)(F)F)cc1Cl)C(=O)OC(C#N)c1cccc(Oc2ccccc2)c1 (stereo not given in full),Potency,[1],inactive
same,Potency,[2],inactive
same,Potency,[3],inactive
same,Potency,[4],inactive
same,Potency,[5],inactive
COP(=O)(OC)O/C(=C\Cl)c1cc(Cl)c(Cl)cc1Cl,Potency,[1],inactive
same,Potency,[2],30.6 µM (active)
same,Potency,[3],17.2 µM (active)
same,Potency,[6],21.9 µM (active)
same,outcome,[7],inactive
same,outcome,[8],inactive
same,Potency,[5],inactive
CCN(CC)CCc1c[nH]c2ccccc12,Potency,[1],inactive
same,Potency,[2],inactive
same,Potency,[3],inactive
same,Potency,[5],inactive
CCOC(=O)CCN(SN(C)C(=O)Oc1cccc2c1OC(C)(C)C2)C(C)C,Potency,[1],inactive
same,Potency,[2],24.3 µM (active)
same,Potency,[3],21.7 µM (active)
same,Potency,[4],inactive
same,Potency,[5],inactive
c1ccc(Nc2ccc(Nc3ccccc3)cc2)cc1,Potency,[1],inactive
same,Potency,[2],21.6 µM (active)
same,Potency,[3],24.2 µM (active)
same,Potency,[5],inactive
CC(=O)O.CC(=O)O.CC(=O)O.CC(=O)O.CC(=O)O.CC(=O)O.CC(=O)O.O.O.[Cr].[Cr].[Cr],Potency,[1],inactive
same,Potency,[2],inactive
same,Potency,[3],inactive
same,Potency,[4],inactive
same,Potency,[5],inactive
Cc1cc2c3c(c1)C(c1ccccc1)=N[C@@H](NC(=O)c1ccncc1)C(=O)N3CC2,Potency,[1],inactive
same,Potency,[2],61.1 µM (active)
same,Potency,[5],inactive
CCCC[N+]1(C)CCCC1 (tested in a mixture with another compound),Potency,[1],inactive
same,Potency,[2],inactive
same,Potency,[3],inactive
same,Potency,[5],inactive
CN1C(=O)[C@@H](NC(=O)c2cc3ccccc3[nH]2)N=C(c2ccccc2)c2ccccc21,Potency,[1],inactive
same,Potency,[3],18.8 µM (active)
same,Potency,[4],inactive
same,Potency,[5],inactive
COc1ccc2c3c1O[C@H]1[C@H](O)CC[C@H]4[C@@H](C2)N(C)CC[C@@]341,Potency,[1],inactive
same,Potency,[2],inactive
same,Potency,[3],inactive
same,Potency,[4],inactive
same,Potency,[5],inactive
CCCN,Potency,[1],inactive
same,Potency,[2],inactive
same,Potency,[3],inactive
same,Potency,[4],inactive
same,Potency,[5],inactive
CC(C)C(Br)C(=O)NC(N)=O (stereo not given),Potency,[1],inactive
same,Potency,[2],inactive
same,Potency,[3],inactive
same,Potency,[5],inactive
CNC(=O)/C=C(\C)OP(=O)(OC)OC,Potency,[1],inactive
same,Potency,[2],inactive
same,Potency,[3],inactive
same,Potency,[5],inactive
Oc1cccc(Cl)c1Cl,Potency,[1],inactive
same,Potency,[3],inactive
same,Potency,[5],inactive
N#Cc1ccc(N(CC(N)=O)CC(F)(F)F)cc1C(F)(F)F,Potency,[1],inactive
same,Potency,[2],inactive
same,Potency,[5],inactive
Nc1c(Cl)c(Cl)c(Cl)c(Cl)c1Cl,Potency,[1],inactive
same,Potency,[3],inactive
same,Potency,[4],inactive
same,outcome,[8],inactive
CC(=O)[O-].CC(=O)[O-].CC(=O)[O-].[Cr+3],Potency,[1],inactive
same,Potency,[2],60.9 µM (active)
same,Potency,[3],19.3 µM (active)
same,Potency,[4],inactive
same,Potency,[5],inactive
O=[N+]([O-])C(Br)Br,Potency,[1],inactive
same,Potency,[4],inactive
same,outcome,[7],inactive
same,outcome,[8],inactive
same,Potency,[5],inactive
CCCCC(CC)COC(=O)OOC(C)(C)C (stereo not given),Potency,[1],inactive
same,Potency,[2],inactive
same,Potency,[3],inactive
same,Potency,[4],inactive
same,Potency,[5],inactive
O=C(NC(=O)c1ccccc1Cl)Nc1ccc(OC(F)(F)F)cc1,Potency,[1],inactive
same,Potency,[3],inactive
same,Potency,[4],inactive
same,Potency,[6],inactive
same,outcome,[8],inactive
same,Potency,[5],inactive
CN(C)CCc1c[nH]c2ccccc12,Potency,[1],inactive
same,Potency,[2],inactive
same,Potency,[3],inactive
same,Potency,[4],inactive
same,Potency,[5],inactive
CC(=O)[O-].CC(=O)[O-].O.O.[Zn+2],Potency,[1],inactive
same,Potency,[2],inactive
same,Potency,[3],inactive
same,Potency,[5],inactive
O.O.O.O.O.O.O=S(=O)([O-])[O-].[Ni+2],Potency,[1],inactive
same,Potency,[2],26.1 µM (active)
same,Potency,[4],inactive
same,Potency,[5],inactive
c1ccc(N=NNc2ccccc2)cc1,Potency,[1],inactive
same,Potency,[3],63.3 µM (active)
same,Potency,[4],inactive
O=C(N[C@H]1N=C(c2ccccc2F)c2cccc3c2N(CC3)C1=O)c1cc2ccccc2[nH]1,Potency,[1],inactive
same,Potency,[2],inactive
same,Potency,[3],29.8 µM (active)
same,Potency,[4],inactive
same,Potency,[5],inactive
Nc1nc(N)c(N)c(N)n1,Potency,[1],inactive
same,Potency,[2],inactive
same,Potency,[3],inactive
same,Potency,[4],inactive
same,Potency,[5],inactive
CCNc1nc(NC(C)C(C)C)nc(SC)n1 (stereo not given),Potency,[1],inactive
same,Potency,[2],34.4 µM (active)
same,Potency,[3],61.1 µM (active)
same,Potency,[4],inactive
same,Potency,[5],inactive
CN=C=O,Potency,[1],inactive
same,Potency,[2],inactive
same,Potency,[3],inactive
same,Potency,[4],inactive
same,Potency,[5],inactive
NC1CCC(CC2CCC(N)CC2)CC1 (stereo not given),Potency,[1],inactive
same,Potency,[4],inactive
same,Potency,[5],47.7 µM (active)
CC(C)c1c(CN(C)C(C)Cc2ccccc2)n(C)n(-c2ccccc2)c1=O (stereo not given),Potency,[1],inactive
same,Potency,[4],inactive
same,Potency,[5],inactive
N#CCCl,Potency,[9],inactive
same,Potency,[2],inactive
same,Potency,[3],inactive
same,Potency,[4],inactive
same,Potency,[5],inactive
Oc1cc(Cl)c(Cl)c(Cl)c1Cl,Potency,[1],21.4 µM (active)
same,Potency,[4],53.7 µM (active)
same,outcome,[8],inactive
CC(O)C(=O)[O][Hg][c]1ccccc1 (stereo not given),Potency,[9],0.273 µM (active)
same,Potency,[2],0.217 µM (active)
same,Potency,[3],0.154 µM (active)
same,Potency,[4],2.45 µM (active)
same,Potency,[5],4.86 µM (active)
CCC(C)c1cccc(C(C)CC)c1O (stereo not given),Potency,[1],inactive
same,Potency,[4],inactive
same,Potency,[5],inactive
COc1cnc(OC)n2nc(NS(=O)(=O)c3c(OCC(F)F)cccc3C(F)(F)F)nc12,Potency,[9],inactive
same,Potency,[2],inactive
same,Potency,[3],inactive
same,Potency,[4],inactive
same,Potency,[5],inactive
CCC[CH2][Sn]([CH2]CCC)([CH2]CCC)[O][Sn]([CH2]CCC)([CH2]CCC)[CH2]CCC,Potency,[9],0.336 µM (active)
same,Potency,[2],0.3 µM (active)
same,Potency,[3],0.267 µM (active)
same,Potency,[4],0.603 µM (active)
same,Potency,[6],0.427 µM (active)
same,activity change,[8],-9.89% [at 8.47 µM] (inactive)
same,Potency,[5],1.5 µM (active)
same,Potency,[10],0.844 µM (active)
CCN(CC)C(=O)N[C@@H]1C=C2c3cccc4[nH]cc(c34)C[C@@H]2N(C)C1,Potency,[9],7.5 µM (active)
same,Potency,[2],26.6 µM (active)
same,Potency,[3],16.8 µM (active)
same,Potency,[4],inactive
same,Potency,[5],inactive
C=CCOC(=O)c1ccccc1N,Potency,[9],inactive
same,Potency,[2],inactive
same,Potency,[3],inactive
same,Potency,[4],inactive
same,Potency,[6],inactive
same,outcome,[7],inactive
same,outcome,[8],inactive
same,Potency,[5],inactive
CCOP(=S)(OCC)SC(CCl)N1C(=O)c2ccccc2C1=O (stereo not given),Potency,[9],48.6 µM (active)
same,Potency,[2],43.3 µM (active)
same,Potency,[3],61.1 µM (active)
same,outcome,[7],inactive
same,outcome,[8],inactive
same,Potency,[5],inactive
CCOP(=S)(NC(C)C)Oc1ccccc1C(=O)OC(C)C (stereo not given),Potency,[9],15.4 µM (active)
same,Potency,[2],13.7 µM (active)
same,Potency,[3],17.2 µM (active)
same,Potency,[5],61.1 µM (active)
COC(=O)N(OC)c1ccccc1COc1ccn(-c2ccc(Cl)cc2)n1,Potency,[9],0.193 µM (active)
same,Potency,[2],0.243 µM (active)
same,Potency,[3],0.217 µM (active)
same,Potency,[4],0.871 µM (active)
same,Potency,[5],1.72 µM (active)
Clc1ccc(C(c2ccc(Cl)cc2)C(Cl)Cl)cc1,Potency,[9],39.2 µM (active) and 19.3 µM (active)
same,Potency,[2],17.5 µM (active) and 3.86 µM (active)
same,Potency,[3],27.8 µM (active) and 10.9 µM (active)
same,Potency,[4],inactive
same,Potency,[5],inactive
CN(C)C(=S)SSC(=S)N(C)C,Potency,[9],47.3 nM (active) and 240 nM (active) and 24.3 nM (active)
same,Potency,[2],106 nM (active) and 107 nM (active) and 19.3 nM (active)
same,Potency,[3],106 nM (active) and 135 nM (active) and 19.3 nM (active)
same,outcome,[8],inactive
same,Potency,[5],393 nM (active) and 269 nM (active) and 154 nM (active)
same,Potency,[10],inactive and 170 nM (active) and 61.1 nM (active)
Oc1ccc([C@H]2CNCc3c2ccc(O)c3O)cc1O,Potency,[1],inactive
same,Potency,[4],inactive
same,Potency,[5],inactive
CN(C)c1ccc(N)cc1,Potency,[9],29.9 µM (active)
same,Potency,[2],21.2 µM (active)
same,Potency,[3],26.6 µM (active)
same,Potency,[4],42.6 µM (active)
same,Potency,[6],24 µM (active)
same,outcome,[7],inactive
same,Potency,[5],59.6 µM (active)
Clc1ccc(C2(Cn3cncn3)OCCO2)c(Cl)c1,Potency,[9],61.1 µM (active)
same,Potency,[2],30.6 µM (active)
same,Potency,[3],inactive and 61.1 µM (active)
same,Potency,[4],inactive
same,Potency,[5],inactive
O=S(=O)(NS(=O)(=O)C(F)(F)F)C(F)(F)F,Potency,[9],inactive
same,Potency,[2],inactive
same,Potency,[3],inactive
same,Potency,[4],inactive
same,Potency,[5],inactive
